Screening data (PubChem BioAssay)
Calb FLC: affects C. albicans growth with fluconazole; AID 1979; growth inhibition, % (no concentration beside the values); hit rate 0.57% among 300,000; C. albicans CaCi-2 (fluconazole-resistant clinical isolate) + fluconazole, Alamar Blue growth, 48 h;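 active means growth inhibition above about 58% in most replicates, limit read from the data, passing the limit was not always enough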;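 further: all wells also contain fluconazole at 8 µg/ml as a sub-toxic cotreatment; 0% = median of DMSO wells and 100% = median of geldanamycin control wells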
ATG4B inhibitor: ATG4B (human) cysteine protease inhibition; Q9Y4P1; ATG4B cleavage of LC3-PLA2, NBD-HPC fluorescence, 1 h; inhibition, % at 8.33 µM; hit rate 0.51% among 340,000; AID 504462; in the data active means inhibition above about 40%
Target sequence (Q9Y4P1 whole entry, looked up): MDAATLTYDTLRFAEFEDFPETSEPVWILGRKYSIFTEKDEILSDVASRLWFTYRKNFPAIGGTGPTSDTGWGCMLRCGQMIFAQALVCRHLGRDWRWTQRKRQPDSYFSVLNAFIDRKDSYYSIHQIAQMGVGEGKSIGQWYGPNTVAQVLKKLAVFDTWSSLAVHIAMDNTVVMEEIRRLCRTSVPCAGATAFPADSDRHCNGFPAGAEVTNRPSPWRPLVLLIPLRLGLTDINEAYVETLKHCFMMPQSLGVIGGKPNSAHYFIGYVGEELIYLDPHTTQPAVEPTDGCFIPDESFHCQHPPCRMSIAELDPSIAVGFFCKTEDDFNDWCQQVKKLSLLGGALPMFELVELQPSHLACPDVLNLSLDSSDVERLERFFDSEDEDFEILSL
FAS-TE inh: blocks the thioesterase domain of human fatty acid synthase; P49327; recombinant FAS-TE, OMFH fluorogenic substrate, fluorescence endpoint; inhibition, % at 15 µM; hit rate 0.67% among 360,000; AID 602261;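 active means compounds whose normalised, plate-corrected inhibition of enzyme fluorescence in the single-dose primary screen is 50% or more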;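 further: 0% = DMSO with enzyme and 100% = substrate without enzyme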
NadD block: blocks S. aureus nicotinate mononucleotide adenylyltransferase | purified NadD enzyme, colorimetric absorbance read-out | inhibition, % at 20 µM | hit rate 0.78% among 360,000; in the data active means inhibition above about 26%
Mot1-301 SUMO: inhibitors of SUMOylation pathway: yeast Mot1-301 growth rescue; S. cerevisiae Mot1-301 growth rescue, ATP luminescence, 38.5C; percent above DMSO median, 100 means doubled; growth rescue, % at 18.8 µM; hit rate 1% among 320,000; AID 2716;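 active means every valid replicate shows activation above 250% relative to neutral control wells; inactive means the rest, any valid replicate at or below 250%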;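 further: OY570 slx delta 5 strain wells were the positive control but not used for scaling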
FAS-TE conf: FAS thioesterase (human) inhibition, confirmation; hit rate 45% among 2,300; AID 624325; inhibition, % at 15 µM; recombinant FAS-TE, OMFH fluorogenic substrate, fluorescence; shares compounds with FAS-TE inh;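 active means compounds inhibiting the enzyme by at least 50% at 15 µM in any one of the replicates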;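 further: 0% = enzyme with DMSO only and 100% = wells lacking enzyme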
Active calls of the source: *; . = no result given. Most compounds without a hit are left out; they make up all but 3.1% or so of the library.

SMILES	Calb FLC	ATG4B inhibitor	FAS-TE inh	NadD block	Mot1-301 SUMO	FAS-TE conf
COc1cccc2cc(C(=O)C3=C(O)C(=O)N(CCN4CCOCC4)C3c3cccc(Cl)c3)oc12 (stereo not given)	15	-7	2	16	9	.
O=[N+]([O-])c1ccc(CN2CC(N3CCC(Cc4ccccc4)CC3)CS2(=O)=O)cc1 (stereo not given)	.	.	51*	-3	.	57*
Cc1ccc(CC(=O)NCCN2CCOCC2)cc1	13	9	-3	-3	5	.
COc1ccc(OC)c(-c2nc3cc4ccccc4cc3nc2-c2ccccc2)c1	37	9	53*	3	-5	14
N#C/C(=C/c1ccc2c(c1)OCO2)C(=O)NCCc1c[nH]c2ccccc12	-28	8	52*	-10	-16	34
O=C(Cc1cccc(C(F)(F)F)c1)OCN1C(=O)c2ccccc2C1=O	5	6	51*	1	3	46*
O=C1OCCN1C(=O)[C@H]1[C@H](c2ccc([N+](=O)[O-])cc2)C(c2ccc(F)cc2)=NN1c1ccc(Br)cc1	.	-2	95*	18	.	14
Cc1ccc(S(=O)(=O)NC(Cc2ccccc2)C(=O)NN)cc1 (stereo not given)	-36	-5	-6	4	-7	.
Cc1cccc(C(=O)N2N=C(c3ccc(NS(C)(=O)=O)cc3)CC2c2cccs2)c1 (stereo not given)	21	-15	8	-7	0	.
COc1ccc(C2c3c(ccc4ccccc34)Oc3ncn4nc(-c5ccco5)nc4c32)cc1 (stereo not given)	1	3	72*	18	178	14
COC(=O)c1cccc(NC(=O)CSc2nnc(COc3ccc(C#N)cc3)n2-c2ccccc2)c1	-4	-13	-10	-6	-15	.
CCCn1nnnc1NCc1ccc(C(C)C)cc1	-12	7	-4	-5	-14	.
C=CCn1c(C)c(C(C)=O)c(N2CCN(C(c3ccccc3)c3ccccc3)CC2)nc1=S	14	-12	58*	10	-8	0
COc1ccccc1N1CCN(C(=O)c2ccc(Cn3c(=S)[nH]c4cc5c(cc4c3=O)OCO5)cc2)CC1	-4	24	53*	20	-5	2
COCCN1C(=O)C(=O)/C(=C(/O)c2ccc(S(=O)(=O)N3CCOCC3)cc2)C1c1cccc(Cl)c1 (stereo not given)	-3	28	-5	4	31	.
CCCCn1nnnc1C1(C)CCC(=O)N1Cc1ccco1 (stereo not given)	.	.	-8	0	.	.
COc1ccc(CNC(=O)c2oc3ccc(S(=O)(=O)N4CCOCC4)cc3c2C)cc1	-3	-11	7	-2	3	.
CN(C(=O)Cn1c(=O)oc2ccccc21)C1CCCCC1	.	-2	-5	-2	0	.
COc1cc(-c2nnc(SCc3ccccc3Cl)o2)cc(OC)c1OC	1	-1	21	-9	17	.
N#C/C(=C\c1ccc(-c2cccc([N+](=O)[O-])c2)o1)C(=O)N1CCOCC1	6	-6	8	-4	-1	.
COc1ccc(C(=O)OCC(=O)NCc2ccc3c(c2)OCO3)cc1[N+](=O)[O-]	-7	10	50*	-10	20	1
O=C(CC(C(=O)O)c1ccc(Cl)cc1)c1ccc(Cl)c(Cl)c1 (stereo not given)	2	12	80*	1	23	81*
COc1ccc([N+](=O)[O-])cc1NC(=O)C(C)OC(=O)/C=C/c1ccco1 (stereo not given)	-3	-11	62*	0	.	59*
Cc1cc(/C=C(\C#N)C(=O)Nc2ccc(Cl)cc2)c(C)n1-c1ccc(N2CCOCC2)c([N+](=O)[O-])c1	11	-2	79*	20	-14	9
COc1ccc(-c2csc3nc(-c4ccccc4F)oc(=O)c23)cc1	-4	-3	62*	-11	-41	51*
SMILES	Calb FLC	ATG4B inhibitor	FAS-TE inh	NadD block	Mot1-301 SUMO	FAS-TE conf
CCOc1cc(N2CCOCC2)c(OCC)cc1NC(=O)c1ccccc1C	46	-1	1	1	-17	.
Cc1cc(NS(=O)(=O)c2ccc(NC(=O)CCCOc3ccccc3C)cc2)no1	-9	3	-6	-5	144	.
CCOc1ccc(N(CC(=O)Nc2cc(Cl)ccc2C)S(C)(=O)=O)cc1	19	-6	13	-3	1	.
Cc1ccc(S(=O)(=O)N(C)C[C@@H]2Oc3ncc(Br)cc3C(=O)N([C@H](C)CO)C[C@@H]2C)cc1	.	.	-8	2	.	.
Cc1ccc2nc(SCC(=O)Nc3ccc(F)c([N+](=O)[O-])c3)[nH]c2c1	2	6	62*	-5	-13	68*
Cc1cccc(CNc2ncnc3ccc(-c4ccc5c(c4)OCO5)cc23)c1	.	34	14	5	183	.
CC(=O)NCCn1c(SCc2cccc([N+](=O)[O-])c2)nc2ccccc2c1=O	-2	-13	53*	-2	108	12
Cc1ccc(S(=O)(=O)Nc2nc3ccccc3nc2N2CCOCC2)cc1	.	-10	-8	-2	46	.
Cc1ccc(S(=O)(=O)N2[C@@H](c3ccc(C(C)(C)C)cc3)C(C(=O)O)=CC[C@H]2c2ccc(Cl)c(Cl)c2)cc1	.	36	55*	18	.	33
CCCCCC1CC(CC(=O)Nc2ccc([N+](=O)[O-])cc2)C(=O)O1 (stereo not given)	-15	-18	54*	-2	7	57*
O=S(=O)(c1ccc(Cl)cc1)N1CCN=C1SCc1cccc(Cl)c1	35	-4	51*	19	5	14
c1ccc(C2c3c(ccc4ccccc34)Oc3ncn4nc(-c5ccco5)nc4c32)cc1 (stereo not given)	-13	-1	77*	15	-1	16
O=S(=O)(c1ccc(Cl)cc1)N1CCN(C(=S)NCC2CCCO2)CC1 (stereo not given)	1	-2	-2	-8	4	.
COC(=O)[C@@]1(C(C)C)N=C(c2cc(OC)c(OC)c(OC)c2)[C@]2(O1)C(=O)N(C)c1ccccc12	.	.	-3	2	.	.
CN(C)C(=O)c1cc(Cl)ccc1Sc1cc(Cl)ccc1Cl	2	8	5	-7	17	.
Cc1ccc([N+](=O)[O-])cc1NC(=S)NCCc1ccccc1	-7	11	56*	-8	-9	71*
Cc1nc2scc(-c3ccc(Cl)cc3)c2c(=O)o1	9	4	70*	-2	-12	65*
